Source: PubChem (National Center for Advancing Translational Sciences (NCATS))
Compounds with a hit are over-represented: about 0.52% of the library has one in this group of screens.
TRPML1 agonist: activates the human TRPML1 channel. TRPML1-expressing cells, Ca2+ dye fluorescence, FDSS. activation, % (concentration not given with the values). 410,000 compounds, 0.12% hits. AID 624414; in the data active = activation above about 50%; inconclusive = mostly about 30% to 49%; note: 0% is about no effect
Target sequence (Q9GZU1 whole entry, looked up): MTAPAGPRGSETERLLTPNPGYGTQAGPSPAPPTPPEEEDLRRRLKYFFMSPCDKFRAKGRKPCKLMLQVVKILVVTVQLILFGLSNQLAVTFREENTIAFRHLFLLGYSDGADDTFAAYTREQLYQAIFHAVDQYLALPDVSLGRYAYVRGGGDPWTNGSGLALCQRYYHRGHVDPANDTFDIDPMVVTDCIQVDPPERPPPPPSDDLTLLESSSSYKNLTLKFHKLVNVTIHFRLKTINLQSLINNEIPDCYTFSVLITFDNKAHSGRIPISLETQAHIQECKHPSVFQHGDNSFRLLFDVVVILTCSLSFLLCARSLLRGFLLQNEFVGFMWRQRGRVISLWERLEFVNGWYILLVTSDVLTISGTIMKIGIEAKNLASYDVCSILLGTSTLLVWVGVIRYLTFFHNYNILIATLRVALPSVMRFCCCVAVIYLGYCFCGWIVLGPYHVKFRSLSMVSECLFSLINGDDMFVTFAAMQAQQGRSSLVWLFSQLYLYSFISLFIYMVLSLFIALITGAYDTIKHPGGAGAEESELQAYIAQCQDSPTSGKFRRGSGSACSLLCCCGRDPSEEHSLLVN
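Kinetic FDSS Ca2+ read in Tet-induced TRPML1-DL cells (ABD Ca8 dye plus quencher, 45-90 min RT loading): baseline, then compound, then 110 s agonist window; EC80 agonist 54-4 at 4uM final added afterwards for a 110 s antagonist window.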
TRPML1 inh: blocks the human TRPML1 channel; TRPML1-inducible cells, Ca2+ dye fluorescence, FDSS; stronger effect = lower value; inhibition of EC80 agonist-evoked calcium signal; 390,000 compounds, 0.02% hits; AID 624415; activity change, negative = inhibition, % (test concentration not listed); Q9GZU1; in the data active = activity change below about -50%; inconclusive = between about -30% and that limit;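 note: stimulus is agonist 54-4 at its EC80 concentration; % is set by controls: 0 for no effect and ±100 for the full control effect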
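TRPML1-DL cells, Tet-induced overnight (~16 h, 37 °C) at 1,500 cells/well, were loaded with Ca8 no-wash dye plus quencher for 45-90 min at room temperature. Compounds were pinned during FDSS kinetic reading; agonist 54-4 at EC80 (4 uM final) then added.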
PINK1 modulator: PINK1 expression modulation | Potency, µM (titrated, usually from 76.6 µM), for inactives: at the highest dose activation (PINK1 increase), most hits filed as activators | 410,000 compounds, 0.2% hits | AID 624263 | PINK1 immunofluorescence, high-content cytometry, 24 h; active = well fitted activation curve with a large enough effect; inconclusive = small, poorly fitted or top-dose-only effect; cell line not stated here; note: potency is the fitted concentration of half-maximal effect; % of control where 0% means no effect; nearly all actives have a fitted effect of over 65% in size
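Cells are seeded, rested 12 hours, then given compound at five concentrations or DMSO for 24 hours. After fixation, blocking and antibody staining, PINK1 amount and mitochondrial localization are scored; CCCP serves as control.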
Vif-APOBEC3G blk: inhibitors of Vif-APOBEC3G interaction; 410,000 compounds, 0.076% hits; Potency, µM (highest dose often 46.1 µM), for inactives: top-dose activity, negative = active, actives largely listed as inhibitors; HeLa A3G-eYFP + Vif (tagged APOBEC3G with the HIV-1 protein that degrades it), YFP fluorescence, overnight; note: potency is the fitted concentration of half-maximal effect; % is set by controls: 0 for no effect and ±100 for the full control effect; nearly all actives have a fitted effect of over 60% in size
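Read-out is eYFP fluorescence (Ex 488/Em 500-530) from Vif-expressing HeLa A3G-eYFP cells; more signal means A3G escaped Vif-mediated degradation. Cells plated overnight, compound pinned in, incubated overnight at 37 deg C.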
Vif-APOBEC3F blk: inhibitors of Vif-A3F interaction. HeLa A3F-eYFP + Vif (tagged APOBEC3F with the HIV-1 protein that degrades it), YFP fluorescence increase. Potency, µM (doses to about 46.1 µM), for the others: at the top dose activity, negative = active. 390,000 compounds, 0.2% hits; note: potency is the fitted concentration of half-maximal effect; % of control where 0% means no effect; nearly all actives have a fitted effect of over 65% in size
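HeLa cells stably expressing A3F-eYFP plus Vif, plated and incubated overnight at 37 deg C, then exposed to compounds overnight at 37 deg C. Blocked degradation read as raised yellow fluorescence (Ex 488/Em 500-530).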
The depositor's hits bear a star; ! = not active in a repeat. Unless noted, calls come from the whole dose curve; as a rule, active = well fitted curve in the direction sought with a large enough effect; inconclusive = small, poorly fitted or top-dose-only effect, or another doubt; inactive = no such curve, though single readings can be large; an effect the other way counts as inactive or inconclusive.

Results for O=C(Oc1ccc2c(c1)OCO2)c1cccs1 ?
TRPML1 agonist: -1.0; TRPML1 inh: -50.1*; PINK1 modulator: -2.1%; Vif-APOBEC3G blk: 4.8%; Vif-APOBEC3F blk: 8.9%

How did CC(C)N1CCc2c(sc(NC(=O)c3cc4cc([N+](=O)[O-])ccc4s3)c2C(N)=O)C1 do in these assays?
TRPML1 agonist: 0.1; TRPML1 inh: -3.5; PINK1 modulator: -1.4%; Vif-APOBEC3G blk: 8.91µM*; Vif-APOBEC3F blk: inconclusive

What do the screens show for `CCOC(=O)c1ccccc1Nc1nc2ccc(C)cc2n2nnnc12`?
TRPML1 agonist: 0.1; TRPML1 inh: -8.6; PINK1 modulator: 0.4%; Vif-APOBEC3G blk: -3.6%; Vif-APOBEC3F blk: inconclusive

What do the screens show for `CCc1nc2ccc(C(=O)NCc3ccccc3OC)cn2c1N(CC)CCOC`?
TRPML1 agonist: -1.3; PINK1 modulator: 1.3%; Vif-APOBEC3G blk: -1.4%

What do the screens show for `CC1=CC(=C(c2ccc(N)cc2)c2ccc(N)cc2)C=CC1=N`?
TRPML1 agonist: -1.2; PINK1 modulator: 15.8µM*; Vif-APOBEC3G blk: 8.2%

What do the screens show for `CCN(CC)c1ccc2cc(-c3nc4ccccc4n3C)c(=O)oc2c1`?
TRPML1 agonist: 60.7*; TRPML1 inh: 13.6; PINK1 modulator: inconclusive; Vif-APOBEC3G blk: inconclusive; Vif-APOBEC3F blk: 11.2µM*

How did COc1cc(NC(=O)CN2C(=O)c3ccccc3Sc3ccc(C(=O)N4CCCC4)cc32)cc(OC)c1 do in these assays?
TRPML1 agonist: 1.5; TRPML1 inh: -0.2; PINK1 modulator: 1.5%; Vif-APOBEC3G blk: -4.7%; Vif-APOBEC3F blk: 0.8%

How did COc1ccccc1CNc1ncnc2ccc(-c3ccccc3C#N)cc12 do in these assays?
PINK1 modulator: 0.6%

Results for Cc1cc(NC(=S)NC(=O)C2CC2)ccc1Br ?
TRPML1 agonist: -0.6; TRPML1 inh: -7.6; PINK1 modulator: 0.9%; Vif-APOBEC3G blk: 0.4%; Vif-APOBEC3F blk: -19.0%

Results for Nc1c(C(=O)Nc2nc3ccccc3s2)sc2nc(-c3cccs3)ccc12 ?
TRPML1 agonist: 2.3; TRPML1 inh: -0.8; PINK1 modulator: -5.0%; Vif-APOBEC3G blk: 11.2µM*; Vif-APOBEC3F blk: 7.94µM*

How did O=C(NN=Cc1c(O)ccc2ccccc12)c1ccc2c(c1)OCO2 do in these assays?
TRPML1 agonist: 7.1; TRPML1 inh: -20.8; PINK1 modulator: inconclusive; Vif-APOBEC3G blk: inconclusive; Vif-APOBEC3F blk: 7.94µM*

How did FC(F)Sc1ccc(NC(=S)NCc2ccccc2)cc1 do in these assays?
TRPML1 agonist: 2.1; TRPML1 inh: 8.0; PINK1 modulator: 14.1µM*; Vif-APOBEC3G blk: 0.7%; Vif-APOBEC3F blk: 1.6%

What do the screens show for `O=C(Nc1ccccc1OCc1cc(=O)n2ccccc2n1)Nc1ccccc1C(F)(F)F`?
TRPML1 agonist: 1.1; TRPML1 inh: -17.5; PINK1 modulator: 13.6%; Vif-APOBEC3G blk: 3.4%; Vif-APOBEC3F blk: -3.3%

How did C(=C\c1c[nH]c2ccccc12)/c1nccc2ccccc12 do in these assays?
TRPML1 agonist: 16.0; PINK1 modulator: 0.8%; Vif-APOBEC3G blk: 8.91µM*

Results for Cc1cc(SCC(=O)c2cccs2)nc2ccccc12 ?
TRPML1 agonist: 5.1; TRPML1 inh: 8.7; PINK1 modulator: 8.6%; Vif-APOBEC3G blk: inconclusive; Vif-APOBEC3F blk: 11.2µM*

What do the screens show for `CCCC[C@@H]1CCCO[C@@](C(=O)NCCN2CCOCC2)(C(F)(F)F)C1`?
TRPML1 agonist: 0.1; TRPML1 inh: -10.0; Vif-APOBEC3G blk: -1.1%

Results for O=C(Nc1ccccc1)C(Cc1ccccc1)N1Cc2ccccc2C1=O (centres undefined) ?
TRPML1 agonist: 1.6; TRPML1 inh: 16.7; PINK1 modulator: inconclusive; Vif-APOBEC3G blk: 0.7%; Vif-APOBEC3F blk: 7.4%

Results for CN1CCN(C(CNC(=O)c2ccc(Br)o2)c2ccc(F)cc2)CC1 (centres undefined) ?
TRPML1 agonist: 1.2; TRPML1 inh: 2.0; PINK1 modulator: -0.8%; Vif-APOBEC3G blk: 0.2%; Vif-APOBEC3F blk: 0.7%

How did Cc1ccc(N=C2NC(=O)/C(=C/c3cccn3C)S2)cc1 do in these assays?
TRPML1 agonist: 1.4; TRPML1 inh: -9.5; PINK1 modulator: inconclusive; Vif-APOBEC3G blk: 5.01µM*; Vif-APOBEC3F blk: inconclusive

How did O=C(Nc1ccc(Cl)cc1)Nc1ccon1 do in these assays?
TRPML1 agonist: 0.6; TRPML1 inh: 29.4; PINK1 modulator: 3.3%; Vif-APOBEC3G blk: 20µM*; Vif-APOBEC3F blk: 1.0%

How did Cc1cc(C)c(NC(=O)Cc2ccc(-n3c(C)nc4cccnc43)cc2)c(C)c1 do in these assays?
TRPML1 agonist: 0.0; TRPML1 inh: -4.3; PINK1 modulator: -1.1%; Vif-APOBEC3G blk: -4.3%; Vif-APOBEC3F blk: 3.8%

Results for COc1ccccc1Oc1nc2c(C)cccn2c(=O)c1/C=C(\C#N)c1nc2ccccc2[nH]1 ?
TRPML1 agonist: -0.4; TRPML1 inh: -0.8; PINK1 modulator: 25.1µM*; Vif-APOBEC3G blk: -22.5%; Vif-APOBEC3F blk: 2.9%

How did COC(=O)c1ccccc1-c1c2ccc(=N)cc-2oc2cc(N)ccc12 do in these assays?
TRPML1 agonist: 99.1*; TRPML1 inh: -23.2; PINK1 modulator: 39.8µM*; Vif-APOBEC3G blk: 10.0%; Vif-APOBEC3F blk: 20.8%

Results for COc1ccc(-n2c(SCC(N)=O)nc3sc4c(c3c2=O)CCC4)cc1 ?
TRPML1 agonist: -0.2; TRPML1 inh: -6.1; PINK1 modulator: 13.9%; Vif-APOBEC3G blk: 3.4%; Vif-APOBEC3F blk: -11.4%

Results for CCCN1C(=O)CC(c2ccc(OC)c(OC)c2)C1=O (centres undefined) ?
TRPML1 agonist: -0.4; PINK1 modulator: -0.2%; Vif-APOBEC3G blk: 2.1%

Results for Cc1c(Cl)cccc1N1CC(C)(C)C1=O ?
TRPML1 agonist: 51.9*; TRPML1 inh: -17.3; PINK1 modulator: 0.7%; Vif-APOBEC3G blk: -5.7%; Vif-APOBEC3F blk: inactive

How did O=C1N=C(N2C=CC(=C3C=CNC=C3)C=C2)/C(=C/N=NC(=O)c2ccccc2)S1 do in these assays?
TRPML1 agonist: 0.5; TRPML1 inh: 1.8; PINK1 modulator: 0.1%; Vif-APOBEC3G blk: 0.2%; Vif-APOBEC3F blk: -14.8%

How did CC(C)(C)c1ccc(-c2cn(-c3ccc(Br)cc3)c3[n+]2CCCS3)cc1 do in these assays?
TRPML1 agonist: -0.2; TRPML1 inh: 20.0; PINK1 modulator: 35.5µM*; Vif-APOBEC3G blk: -0.8%; Vif-APOBEC3F blk: 1.3%

How did Cc1nc2cnc(N(C)C)nc2n(CCc2ccccc2)c1=O do in these assays?
PINK1 modulator: 0.1%

Results for N#C/C(=C\Nc1ccc2cn[nH]c2c1)c1nc(-c2ccc(Cl)cc2)cs1 ?
TRPML1 agonist: -1.0; TRPML1 inh: 10.9; PINK1 modulator: 5.6%; Vif-APOBEC3G blk: -21.5%; Vif-APOBEC3F blk: 22.4µM*

What do the screens show for `Cc1cc(C)c(S(=O)(=O)/N=C2/C=C(Sc3ncn[nH]3)C(=O)c3ccccc32)cc1C`?
TRPML1 agonist: 1.5; TRPML1 inh: 39.2; PINK1 modulator: 1.4%; Vif-APOBEC3G blk: inconclusive; Vif-APOBEC3F blk: 7.08µM*
